The source made the active and inactive calls. Unless noted, no rule for the calls is given here.
How the values were obtained:
[1] = compound effects on lung adenocarcinoma cell viability – A549, calcein-AM fluorescence, 48 h, basal, profiling panel (AID 1162); settings: higher = more signal; also: test concentration not given here
[2] = compound effects on differentiated 3T3-L1 adipocyte viability – cell-based, 3T3-L1 adipocytes, calcein-AM fluorescence, 48 h, basal, profiling panel (AID 1163); settings: 3T3-L1 adipocytes viability, higher = more signal; also: test concentration not given here
[3] = compound effects on hepatocellular carcinoma cell viability – HepG2, calcein-AM fluorescence, 48 h, basal, profiling panel (AID 1164); settings: higher = more signal; also: test concentration not given here
[4] = compound effects on multiple myeloma cell viability – MM1S, calcein-AM fluorescence, 48 h, basal, profiling panel (AID 1165); settings: higher = more signal;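 also: viability of MM1S multiple myeloma cells under basal unstimulated conditions; test concentration not given here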
[5] = calcein-AM signal in unstimulated myeloma cells – cell-based, calcein-AM fluorescence, 48 h, PK04 Diversity Set, profiling panel (AID 1166); settings: RPMI8226 myeloma viability, higher = more signal;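 also: cells grown under basal conditions without added stimulus; test concentration not given here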
[6] = JC-1 mitochondrial signal, unstimulated HepG2 cells – cell-based, JC-1 fluorescence, 24 h, 100 nL compound, profiling panel (AID 1167); settings: HepG2 mitochondrial potential, higher = more signal; also: test concentration not given here
[7] = JC-1 mitochondrial signal, unstimulated adipocytes – cell-based, JC-1 fluorescence, 3T3-L1 adipocytes, 24 h, 100 nL compound, profiling panel (AID 1168); settings: JC-1 mitochondrial fluorescence, higher = more signal, called active from +8 up or from −8 down; also: test concentration not given here
[8] = JC-1 mitochondrial signal, unstimulated myeloma cells – cell-based, JC-1 fluorescence, RPMI8226, 24 h, 100 nL compound, profiling panel (AID 1169); settings: JC-1 mitochondrial potential fluorescence, higher = more signal; also: test concentration not given here
[9] = JC-1 mitochondrial signal, unstimulated MM1S myeloma – cell-based, JC-1 fluorescence, 24 h, 100 nL compound, profiling panel (AID 1170); settings: MM1S mitochondrial potential, higher = more signal; also: test concentration not given here
[10] = resazurin metabolic signal in A549 cells – cell-based, resazurin fluorescence, 24 h, PK04 Diversity Set, profiling panel (AID 1171); settings: A549 viability, higher = more signal, called active from +8 up or from −8 down; also: test concentration not given here
[11] = resazurin metabolic signal in HepG2 cells – cell-based, resazurin fluorescence, 24 h, PK04 Diversity Set, profiling panel (AID 1172); settings: HepG2 viability, higher = more signal; also: test concentration not given here
[12] = budding yeast growth changes without added modifier – OD600, strain BY4716, 24 h, basal condition, primary screen (AID 1173); settings: S. cerevisiae BY4716 growth, OD600, 24 h; higher = more signal, called active from +8 up or from −8 down
[13] = viability profiling in MM1S myeloma cells – cell-based, resazurin fluorescence, basal, 24 h, PK04 Diversity Set, profiling panel (AID 1174); settings: higher = more signal, called active from +8 up or from −8 down; also: test concentration not given here
[14] = biological target: Dihydroorotate dehydrogenase (quinone), mitochondrial (Plasmodium falciparum (isolate 3D7)) (UniProt Q08210); experiment: inhibition of P. falciparum DHODH – biochemical, C-terminal His tag, absorbance 600 nm, primary screen (AID 1175); settings: PfDHODH enzyme, DCIP absorbance 600 nm; higher = more signal, called active from +8 up or from −8 down;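 also: recombinant parasite enzyme with a five histidine tag at its C terminus; test concentration not given here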
Dihydroorotate dehydrogenase (quinone), mitochondrial (Plasmodium falciparum (isolate 3D7)), sequence (Q08210 whole entry, looked up): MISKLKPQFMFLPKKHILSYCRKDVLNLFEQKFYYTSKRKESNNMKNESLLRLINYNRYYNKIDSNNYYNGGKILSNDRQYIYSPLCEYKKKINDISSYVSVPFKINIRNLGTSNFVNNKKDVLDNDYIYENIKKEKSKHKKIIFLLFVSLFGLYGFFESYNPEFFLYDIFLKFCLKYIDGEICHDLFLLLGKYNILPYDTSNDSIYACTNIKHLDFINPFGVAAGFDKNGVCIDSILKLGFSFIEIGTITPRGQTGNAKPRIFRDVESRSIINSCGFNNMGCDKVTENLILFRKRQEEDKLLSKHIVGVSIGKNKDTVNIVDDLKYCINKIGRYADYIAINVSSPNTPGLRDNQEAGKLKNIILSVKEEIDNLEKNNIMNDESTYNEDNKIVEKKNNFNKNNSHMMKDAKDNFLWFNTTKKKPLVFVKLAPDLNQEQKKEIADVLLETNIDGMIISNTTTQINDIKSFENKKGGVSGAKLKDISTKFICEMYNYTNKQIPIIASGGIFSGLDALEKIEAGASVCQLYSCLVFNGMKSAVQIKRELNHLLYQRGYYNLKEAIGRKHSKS

[15] = inhibition of PAO1 biofilm formation – strain PAO1, LB-PBS medium, absorbance 600 nm, primary screen (AID 1176); also: test concentration not given here; settings: P. aeruginosa PAO1 growth/biofilm, A600, 12 h; higher = more signal
[16] = growth modulation of vineyard yeast isolate – strain RM11-1a, OD600, basal, 24 h, primary screen (AID 1177);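 also: cultures grown under basal conditions with no added stressor; test concentration not given here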; settings: S. cerevisiae RM11-1a growth, OD600, 24 h; higher = more signal, called active from +8 up or from −8 down
[17] = growth of efflux-deficient E. coli DRC39 – strain DRC39, OD650, 24 h, E. coli filamentation inducers, primary screen (AID 1178);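 also: growth measured as culture turbidity by optical density at 650 nm; test concentration not given here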; settings: E. coli DRC39 acrAB, higher = more signal, called active from +8 up or from −8 down
[18] = growth of efflux-deficient E. coli DRC39 – strain DRC39, OD650, 48 h, E. coli filamentation inducers, primary screen (AID 1179);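 also: screen aims at cell division blockers that make cells filament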; settings: E. coli DRC39 delta-acrAB growth, higher = more signal, called active from +8 up or from −8 down
[19] = viability profiling in RPMI8226 myeloma cells – cell-based, resazurin fluorescence, basal, 24 h, PK04 Diversity Set, profiling panel (AID 1180); settings: higher = more signal;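 also: RPMI8826 multiple myeloma cell line at 5000 cells per well; test concentration not given here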
[20] = biological target: E3 ubiquitin-protein ligase XIAP (Homo sapiens) (UniProt P98170); experiment: small molecules binding XIAP protein – biophysical, small-molecule microarray, fluorescence 635 nm, primary screen (AID 1181); settings: higher = more signal;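 also: score merges 667 nm emission and signal to noise over triplicate slides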
E3 ubiquitin-protein ligase XIAP (Homo sapiens), sequence (P98170 whole entry, looked up): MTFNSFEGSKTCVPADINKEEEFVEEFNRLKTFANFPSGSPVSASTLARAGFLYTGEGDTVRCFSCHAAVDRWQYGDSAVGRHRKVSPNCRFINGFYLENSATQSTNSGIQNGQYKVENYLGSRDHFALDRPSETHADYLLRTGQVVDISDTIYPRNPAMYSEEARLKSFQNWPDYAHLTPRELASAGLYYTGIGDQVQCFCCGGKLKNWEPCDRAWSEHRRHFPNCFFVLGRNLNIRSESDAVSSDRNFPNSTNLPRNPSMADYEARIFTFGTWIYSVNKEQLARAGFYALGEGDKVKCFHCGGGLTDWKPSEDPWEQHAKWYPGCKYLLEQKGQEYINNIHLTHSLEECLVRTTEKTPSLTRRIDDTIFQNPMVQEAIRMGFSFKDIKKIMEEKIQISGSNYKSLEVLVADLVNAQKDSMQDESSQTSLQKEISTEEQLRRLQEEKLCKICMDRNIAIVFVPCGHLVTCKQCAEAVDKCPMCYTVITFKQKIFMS

SMILES | z-score [1] | z-score [2] | z-score [3] | z-score [4] | z-score [5] | z-score [6] | z-score [7] | z-score [8] | z-score [9] | z-score [10] | z-score [11] | z-score [12] | z-score [13] | composite z-score [14] | z-score [15] | z-score [16] | z-score [17] | z-score [18] | z-score [19] | composite z-score [20]
CC[C@@H](c1ccccc1)n1c(=O)n2n(c1=O)[C@H]1[C@H](O)[C@@H]3O[C@@H]3C(=O)[C@H]1CC2 | -0.0457 | 1.16 | -0.481 | -3.07 | -2.84 | -0.914 | -0.491 (inactive) | -0.924 | -1.72 | -0.565 (inactive) | -0.797 | -1.57 (inactive) | -2.15 (inactive) | 0.807 (inactive) | -0.626 (inactive) | -0.552 (inactive) | 0.285 (inactive) | 0.216 (inactive) | -2.04 | 0.0641
CC(=O)OC[C@H]1O[C@H](CC=NO[C@H](C)c2cn([C@H](CO)Cc3ccccc3)nn2)C=C[C@@H]1OC(C)=O | -0.404 | -0.857 | -0.0224 | -0.955 | -1.94 | -0.485 | -0.963 (inactive) | 0.013 | 0.186 | 0.322 (inactive) | 0.242 | 1.53 (inactive) | -0.376 (inactive) | 0.53 (inactive) | 0.642 (inactive) | 1.57 (inactive) | -0.182 (inactive) | -0.554 (inactive) | 0.103 | 0.699
COC(=O)CC=C[C@@H](C)[C@@H](C=NOCC[C@@H]1C=C[C@H](OC(C)=O)[C@@H](COC(C)=O)O1)NS(=O)(=O)c1ccc(C)cc1 | 0.498 | 0.037 | -0.726 | 0.212 | -0.128 | -0.716 | -1.63 (inactive) | 0.533 | 0.0173 | -0.364 (inactive) | -0.564 | 0.705 (inactive) | -0.602 (inactive) | 0.33 (inactive) | 0.453 (inactive) | 0.193 (inactive) | 0.336 (inactive) | 0.402 (inactive) | -0.393 | 0.0374
CO[C@@H]1COC(=O)[C@H](CCSC)NC(=O)CC=C[C@@H](C)COC(=O)[C@H](C)NC(=O)CC=C[C@H]1C | 0.205 | 0.0719 | 0.677 | 0.174 | -0.0512 | 0.381 | -0.225 (inactive) | -0.226 | 2.32 | 0.767 (inactive) | 0.356 | -1.15 (inactive) | 0.457 (inactive) | 0.262 (inactive) | -0.838 (inactive) | -0.224 (inactive) | 0.916 (inactive) | 0.577 (inactive) | 0.693 | -0.324
CCOC(=O)[C@H](CC(C)C)NC(=O)CCC1CC(OC(=O)NCCc2ccc(F)cc2)CC2(CCCC(COC(=O)NCCOc3ccccc3)O2)O1 (stereo not given in full) | -0.331 | 0.593 | -2.7 | -3.46 | -3.56 | -1.82 | 1.04 (inactive) | -0.462 | -0.0103 | 0.169 (inactive) | -0.972 | 0.0544 (inactive) | 0.2 (inactive) | 0.95 (inactive) | -0.883 (inactive) | 0.446 (inactive) | -0.183 (inactive) | 0.168 (inactive) | 0.161 | -0.214
C=C(C)C(=O)OCC1CN2[C@@H](CC[C@@H](C)[C@@H]2c2ccc(Br)cc2)C(=O)O1 (stereo not given in full) | -0.0348 | -0.518 | -0.442 | 0.151 | 0.0247 | 0.684 | -0.614 (inactive) | -0.863 | 0.169 | 0.789 (inactive) | 0.679 | -0.638 (inactive) | 0.653 (inactive) | -0.134 (inactive) | -0.564 (inactive) | -0.18 (inactive) | 0.0293 (inactive) | -1.59 (inactive) | 0.759 | -0.0899
COc1ccc(COC(=O)NN=C2C[C@@H](O)[C@@H](O)[C@@H]3[C@@H]4C(=O)N(C5CCCCC5)C(=O)[C@@H]4CC[C@H]23)cc1 | -0.574 | -1.09 | -0.543 | -1.15 | -0.733 | -0.895 | -1.69 (inactive) | 0.249 | -0.244 | 0.0299 (inactive) | -0.689 | 1.07 (inactive) | -1.15 (inactive) | 0.608 (inactive) | 1 (inactive) | 0.335 (inactive) | -0.189 (inactive) | -0.582 (inactive) | -0.363 | -0.267
O=C1CCCC=C1C(O)CCCCBr (stereo not given) | -1.75 | 0.593 | -4.6 | -3.52 | -3.71 | -0.504 | 0.482 (inactive) | -0.967 | -3.04 | -2.06 (inactive) | -1.4 | -17.6 (active) | -8.08 (active) | -1.39 (inactive) | 1.43 (inactive) | -2.66 (inactive) | 0.48 (inactive) | 0.557 (inactive) | -4.3 | -0.193
O=C1[C@H]2[C@H]3[C@H](O)[C@H](O)CC(=NOC[C@@H](O)COCc4ccco4)[C@@H]3CC[C@H]2C(=O)N1C[C@@H]1CCCO1 | 0.863 | -1.2 | -0.128 | 0.524 | -0.295 | 0.607 | 1.25 (inactive) | -0.32 | -0.796 | 0.0753 (inactive) | 0.188 | 0.408 (inactive) | 0.59 (inactive) | 0.121 (inactive) | -0.662 (inactive) | 1.1 (inactive) | 0.93 (inactive) | 1.14 (inactive) | -0.256 | 0.137
